Records with an inconclusive call do not appear. Calls of active or inactive are those of the source. Calls come from the whole dose curve; as a rule, active = well fitted curve in the direction sought with a large enough effect in the repeat runs; inconclusive = weak or mixed curves; inactive = no such curve, though single readings can be large; an effect the other way counts as inactive or inconclusive.
How the values were obtained:
[1] = qHTS RealTime-Glo MT Cell Viability Assay in HepG2 cells - 40 hour (AID 1224870); note: nearly all actives have a fitted effect of over 50% in size
Method in brief: (§1)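 HepG2 cells mixed with RealTime-Glo MT reagents (NanoLuc plus cell-permeant prosubstrate) were seeded at 600 cells/well, incubated 5 h at 37 C/5% CO2, then pinned with compounds in DMSO; nonlytic luminescence tracked viability during 40 h treatment.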

[2] = A CellTox Green Cytotoxicity Assay to monitor cytotoxicity in HEK293 cells - 40 hour (AID 1224871); note: nearly all actives have a fitted effect of over 45% in size
Method in brief: (§2)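 Tox21 screen in HEK293: membrane-impermeant cyanine dye fluoresces on binding dead-cell DNA; compound pinned 5 h post-seeding, plates held at 37 C, signal read repeatedly through 40 h.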

[3] = qHTS RealTime-Glo MT Cell Viability Assay in HEK293 cells - 16 hour (AID 1224872); note: top concentration of the series differs between compounds; nearly all actives have a fitted effect of over 50% in size
Method in brief: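 Assay medium contained NanoLuc luciferase plus cell-permeant prosubstrate, added with HEK293 cells at 600 cells/well. After 5 h at 37 C/5% CO2 compounds were added; plates stayed at 37 C for 40 h with serial luminescence reads.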

[4] = qHTS RealTime-Glo MT Cell Viability Assay in HepG2 cells - 8 hour (AID 1224873); note: nearly all actives have a fitted effect of over 55% in size
Method in brief: as §1

[5] = qHTS RealTime-Glo MT Cell Viability Assay in HEK293 cells - 40 hour (AID 1224874); conditions: RealTime-Glo luminescence; max response: active compounds read low; note: nearly all actives have a fitted effect of over 50% in size
Method in brief: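 HEK293 + NanoLuc + prosubstrate, 600 cells/well; 5 h, 37 C/5% CO2; compound 23 nL in DMSO by pintool; 37 C; luminescence read at 0, 8, 16, 24, 32 and 40 h time points.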

[6] = A CellTox Green Cytotoxicity Assay to monitor cytotoxicity in HEK293 cells - 24 hour (AID 1224875); note: series mostly up to about 77 µM; nearly all actives have a fitted effect of over 45% in size
Method in brief: as §2

[7] = A CellTox Green Cytotoxicity Assay to monitor cytotoxicity in HepG2 cells - 16 hour (AID 1224876); note: nearly all actives have a fitted effect of over 45% in size
Method in brief: (§3)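 Measurements at 0, 8, 16, 24, 32 and 40 h of treatment captured CellTox Green fluorescence in HepG2 cells that had been co-plated with reagent and preincubated 5 h at 37 C/5% CO2.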

[8] = qHTS RealTime-Glo MT Cell Viability Assay in HepG2 cells - 32 hour (AID 1224877); note: nearly all actives have a fitted effect of over 55% in size
Method in brief: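 qHTS, HepG2, 600 cells/well, RealTime-Glo (NanoLuc + prosubstrate) added with cells; 5 h preincubation; DMSO compound addition; 37 C; luminescence at 0/8/16/24/32/40 h.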

[9] = A CellTox Green Cytotoxicity Assay to monitor cytotoxicity in HepG2 cells - 24 hour (AID 1224878); note: nearly all actives have a fitted effect of over 45% in size
Method in brief: as §3

[10] = A CellTox Green Cytotoxicity Assay to monitor cytotoxicity in HepG2 cells - 40 hour (AID 1224879); note: nearly all actives have a fitted effect of over 40% in size
Method in brief: as §3
% is set by controls: 0 for no effect and ±100 for the full control effect.

COc1ccc2cc(C=O)ccc2c1
inactive: Potency [1] | Potency [2] | Potency [3] | outcome [4] | max response [5] 2.85% | Potency [6] | Potency [7] | Potency [8] | Potency [9] | Potency [10]

O=C(CCOCCOCCOCCOCCC(=O)Nc1c(I)cc(I)c(C(=O)O)c1I)Nc1c(I)cc(I)c(C(=O)O)c1I
inactive: Potency [1] | Potency [2] | Potency [3] | outcome [4] | max response [5] -0.881% | Potency [6] | Potency [7] | Potency [9]

CNc1ncnc2nc[nH]c12
inactive: Potency [1] | Potency [2] | Potency [3] | outcome [4] | max response [5] 3.96% | Potency [6] | Potency [7] | Potency [8] | Potency [10]

C=C(C)C1CC=C(C)C(O)C1 (stereo unspecified)
inactive: Potency [1] | Potency [2] | Potency [3] | outcome [4] | max response [5] 9.55% | Potency [6] | Potency [7] | Potency [8] | Potency [9] | Potency [10]

COc1cc(O)cc(O)c1
inactive: Potency [1] | Potency [2] | Potency [3] | outcome [4] | max response [5] 2.03% | Potency [6] | Potency [7] | Potency [8] | Potency [9] | Potency [10]

C1C2OC2C2C1C1CC2C2OC12 (stereo unspecified)
inactive: Potency [1] | Potency [2] | Potency [3] | outcome [4] | max response [5] 2.43% | Potency [6] | Potency [7] | Potency [9]

CC(C)CCCC(C)CCCC(C)CCCCC(C)CCCC(C)CCCC(C)C (stereo unspecified)
inactive: Potency [1] | Potency [2] | Potency [3] | outcome [4] | max response [5] 3.24% | Potency [6] | Potency [7] | Potency [9] | Potency [10]

NC(=S)Nc1cccc2ccccc12
inactive: activity change, negative = cytotoxic [1] -4.8% [at 6.97 µM] | cytotoxicity increase [2] 0.339% [at 6.97 µM] | activity change, negative = cytotoxicity [3] 14.8% [at 6.97 µM] | viability change, negative = cytotoxic [4] 2.4% [at 6.97 µM] | max response [5] 16.5% | activity change [6] 0.127% [at 6.97 µM, active compounds read high] | cytotoxicity increase [7] 1.42% [at 6.97 µM] | activity change, negative = cytotoxic [8] -0.0723% [at 6.97 µM] | cytotoxicity [9] -1.06% [at 6.97 µM] | cytotoxicity increase [10] 2.43% [at 6.97 µM]

CC1=CC(=O)CCC1
inactive: Potency [1] | Potency [2] | Potency [3] | outcome [4] | max response [5] -3.69% | Potency [6] | Potency [7] | Potency [8] | Potency [9] | Potency [10]

O=c1[nH]c2ccccc2c(=O)n1CCCl
inactive: Potency [1] | Potency [2] | Potency [3] | outcome [4] | max response [5] 3.48% | Potency [6] | Potency [7] | Potency [10]

CCCCCOC(=O)Nc1nc(=O)n([C@@H]2O[C@H](C)[C@@H](O)[C@H]2O)cc1F
inactive: Potency [1] | Potency [2] | Potency [3] | outcome [4] | max response [5] 7% | Potency [6] | Potency [8] | Potency [9] | Potency [10]

N#CCc1ccccc1[N+](=O)[O-]
inactive: Potency [1] | Potency [2] | Potency [3] | outcome [4] | max response [5] 9.34% | Potency [6] | Potency [7] | Potency [9] | Potency [10]

CCCCCCCCCCC1CO1 (stereo unspecified)
inactive: Potency [1] | Potency [2] | Potency [3] | outcome [4] | Potency [6] | Potency [7] | Potency [8] | Potency [9]

CCC(=O)Nc1cccc(N)c1
inactive: Potency [1] | Potency [2] | Potency [3] | outcome [4] | max response [5] 0.318% | Potency [6] | Potency [8] | Potency [9] | Potency [10]

CC(=O)NC(Cc1ccccc1)C(=O)O (stereo unspecified)
inactive: Potency [1] | Potency [2] | Potency [3] | outcome [4] | max response [5] 5.56% | Potency [6] | Potency [8] | Potency [9]

C=CCOc1nc(OCC=C)nc(OCC=C)n1
inactive: Potency [1] | Potency [2] | Potency [3] | outcome [4] | max response [5] 11.1% | Potency [6] | Potency [8] | Potency [9] | Potency [10]

Cc1ccccc1C(=O)O
inactive: Potency [1] | Potency [2] | Potency [3] | outcome [4] | Potency [6] | Potency [7] | Potency [8]

Nc1cc(N)cc(C(=O)O)c1
inactive: Potency [1] | Potency [2] | Potency [3] | outcome [4] | max response [5] 8.18% | Potency [6] | Potency [8] | Potency [9] | Potency [10]

C(=C(c1ccccc1)c1ccccc1)c1ccccc1
inactive: Potency [1] | Potency [2] | Potency [3] | outcome [4] | max response [5] 7.28% | Potency [6] | Potency [7] | Potency [10]

CCN1CCCC(OC(=O)C(c2ccccc2)c2ccccc2)C1 (stereo unspecified)
inactive: Potency [1] | Potency [2] | Potency [3] | outcome [4] | max response [5] 14.8% | Potency [6] | Potency [8]

NC(=O)c1c(Cl)cccc1Cl
inactive: Potency [1] | Potency [2] | Potency [3] | outcome [4] | max response [5] -0.288% | Potency [6] | Potency [8] | Potency [9]

CCN1CCN(c2cc3c(cc2F)c(=O)c(C(=O)O)cn3C2CC2)CC1
inactive: Potency [1] | Potency [2] | Potency [3] | outcome [4] | max response [5] -0.866% | Potency [6] | Potency [8] | Potency [9] | Potency [10]

CC(=O)CCc1ccc(O)cc1
inactive: Potency [1] | Potency [2] | Potency [3] | outcome [4] | max response [5] -1.37% | Potency [6] | Potency [9] | Potency [10]

O=C(O)c1ccc[n+]([O-])c1
inactive: Potency [1] | Potency [2] | Potency [3] | outcome [4] | max response [5] 8.34% | Potency [6] | Potency [8] | Potency [9] | Potency [10]

Cn1ccc2cc3c(cc21)CCN3C(=O)Nc1cccnc1
inactive: activity change, negative = cytotoxic [1] -0.975% [at 15.8 µM] | cytotoxicity increase [2] -10.7% [at 15.8 µM] | activity change, negative = cytotoxicity [3] -8.97% [at 15.8 µM] | viability change, negative = cytotoxic [4] -3.74% [at 15.8 µM] | max response [5] -5.83% | activity change [6] -2.97% [at 15.8 µM, active compounds read high] | cytotoxicity [9] -8.65% [at 15.8 µM]

From PubChem BioAssay (Tox21)
